# Laboratory results taken from the supplement of paper PMC6897291.
# Counter-ions that a name gives are not always drawn.
# Columns and labels:
# U-2932 [1] = assay: growth inhibition by drug alone (1 - RLU/untreated control) (fraction); higher = stronger inhibition; settings: 177Lu-lilotomab satetraxetan 0 ug/ml
# How it was run: (§1)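 With or without 18 h pretreatment by a radiolabelled anti-CD37 antibody conjugate (~600 MBq/mg; 0.5 µg/ml RIVA, 1 µg/ml U-2932), RIVA and U-2932 cells were washed and plated at 3,000 cells/well. Pre-printed compound doses were 10/100 nM for RIVA and 10/1,000 nM for U-2932. Growth inhibition uses RealTime-Glo RLU relative to the untreated no-drug wells. The calculation is 1 − RLU/mean of 48 such wells per plate, with reads daily from day 3 after 1 h at 37°C.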
# RIVA [2] = assay: as above; settings: 177Lu-lilotomab satetraxetan 0 ug/ml
# How it was run: as §1
# U-2932 [3] = assay: growth inhibition by drug plus 177Lu-lilotomab satetraxetan (1 - RLU/untreated control) (fraction); higher = stronger inhibition; settings: 177Lu-lilotomab satetraxetan 1 ug/ml
# How it was run: as §1
# RIVA [4] = assay: as above; settings: 177Lu-lilotomab satetraxetan 0.5 ug/ml
# How it was run: as §1
SMILES,"growth inhibition by drug alone (U-2932 [1]; 10 nM, time (day): 3)","growth inhibition by drug alone (U-2932 [1]; 10 nM, time (day): 4)","growth inhibition by drug alone (U-2932 [1]; 10 nM, time (day): 5)","growth inhibition by drug alone (U-2932 [1]; 10 nM, time (day): 6)","growth inhibition by drug alone (U-2932 [1]; 1000 nM, time (day): 3)","growth inhibition by drug alone (U-2932 [1]; 1000 nM, time (day): 4)","growth inhibition by drug alone (U-2932 [1]; 1000 nM, time (day): 5)","growth inhibition by drug alone (U-2932 [1]; 1000 nM, time (day): 6)","growth inhibition by drug alone (RIVA [2]; 10 nM, time (day): 3)","growth inhibition by drug alone (RIVA [2]; 10 nM, time (day): 4)","growth inhibition by drug alone (RIVA [2]; 10 nM, time (day): 5)","growth inhibition by drug alone (RIVA [2]; 10 nM, time (day): 6)","growth inhibition by drug alone (RIVA [2]; 100 nM, time (day): 3)","growth inhibition by drug alone (RIVA [2]; 100 nM, time (day): 4)","growth inhibition by drug alone (RIVA [2]; 100 nM, time (day): 5)","growth inhibition by drug alone (RIVA [2]; 100 nM, time (day): 6)","growth inhibition by drug plus 177Lu-lilotomab satetraxetan (U-2932 [3]; 10 nM, time (day): 3)","growth inhibition by drug plus 177Lu-lilotomab satetraxetan (U-2932 [3]; 10 nM, time (day): 4)","growth inhibition by drug plus 177Lu-lilotomab satetraxetan (U-2932 [3]; 10 nM, time (day): 5)","growth inhibition by drug plus 177Lu-lilotomab satetraxetan (U-2932 [3]; 10 nM, time (day): 6)","growth inhibition by drug plus 177Lu-lilotomab satetraxetan (U-2932 [3]; 1000 nM, time (day): 3)","growth inhibition by drug plus 177Lu-lilotomab satetraxetan (U-2932 [3]; 1000 nM, time (day): 4)","growth inhibition by drug plus 177Lu-lilotomab satetraxetan (U-2932 [3]; 1000 nM, time (day): 5)","growth inhibition by drug plus 177Lu-lilotomab satetraxetan (U-2932 [3]; 1000 nM, time (day): 6)","growth inhibition by drug plus 177Lu-lilotomab satetraxetan (RIVA [4]; 10 nM, time (day): 3)","growth inhibition by drug plus 177Lu-lilotomab satetraxetan (RIVA [4]; 10 nM, time (day): 4)","growth inhibition by drug plus 177Lu-lilotomab satetraxetan (RIVA [4]; 10 nM, time (day): 5)","growth inhibition by drug plus 177Lu-lilotomab satetraxetan (RIVA [4]; 10 nM, time (day): 6)","growth inhibition by drug plus 177Lu-lilotomab satetraxetan (RIVA [4]; 100 nM, time (day): 3)","growth inhibition by drug plus 177Lu-lilotomab satetraxetan (RIVA [4]; 100 nM, time (day): 4)","growth inhibition by drug plus 177Lu-lilotomab satetraxetan (RIVA [4]; 100 nM, time (day): 5)","growth inhibition by drug plus 177Lu-lilotomab satetraxetan (RIVA [4]; 100 nM, time (day): 6)"
CCC(C)n1ncn(-c2ccc(N3CCN(c4ccc(OCC5COC(Cn6cncn6)(c6ccc(Cl)cc6Cl)O5)cc4)CC3)cc2)c1=O (stereo unspecified) [Itraconazole (Sporanox)],0.0829,0.0704,0.0582,-0.11,0.0952,0.087,0.0678,-0.00563,-0.0197,0.0654,-0.0473,-0.325,-0.037,0.0162,0.00541,-0.0886,0.0224,0.0823,0.142,0.126,0.102,0.147,0.188,0.311,0.61,0.642,0.66,0.668,0.407,0.522,0.541,0.559
O=C(O)c1ccc(-c2c[nH]c3ncc(-c4ccccc4)cc23)cc1C1CCCC1,0.092,0.0154,-0.12,-0.193,-0.0285,-0.0484,-0.0534,0.0115,-0.0813,-0.122,-0.138,-0.797,-0.515,-0.371,-0.364,-0.433,-0.00975,0.0274,-0.00811,0.0111,0.129,0.173,0.227,0.339,0.472,0.539,0.552,0.565,0.343,0.471,0.488,0.51
CN1CC[C@H](c2c(O)cc(O)c3c(=O)cc(-c4ccccc4Cl)oc23)[C@H](O)C1 [Flavopiridol hydrochloride],-0.0754,-0.0311,-0.0181,0.00401,0.957,0.967,0.974,0.979,-0.111,-0.116,-0.189,-0.255,0.504,0.533,0.499,0.385,-0.0108,0.0505,0.0958,0.189,0.965,0.972,0.978,0.983,0.521,0.567,0.566,0.567,0.615,0.69,0.704,0.72
